# In PubChem BioAssay AID504690 (Sanford-Burnham Center for Chemical Genomics, 2011):
# Out of some 350,000 compounds screened, about 2,700 (0.77%) were called active. Only a selection was taken, and actives are over-represented in it overall. Values without a mark were called inactive.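 How the source made its calls: active means inhibition reaching at least a set limit at 20 µM in the primary screen (cut at about 59% in these data); inactive means the rest.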
# Test system: glucose-6-phosphate dehydrogenase-6-phosphogluconolactonase (Plasmodium falciparum 3D7)
# Test: PfG6PD enzyme inhibitors, primary screen, biochemical, fluorescence intensity, uHTS (AID 504690);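 further: 0% = DMSO wells with substrate and 100% = DMSO wells lacking glucose-6-phosphate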
# Conditions: PfGluPho enzyme, NADPH resazurin-diaphorase fluorescence; at 20 µM; stronger effect = higher value
row,Compound,inhibition
1,CNN/C(N=Cc1ccc([N+](=O)[O-])s1)=N\S(=O)(=O)c1cc(C)c(Cl)cc1SCc1ccccc1,5.23%
2,Cc1cc(C)c2c(c1)c(C)cc1nnc(SCC(=O)NCc3ccco3)n12,46.3%
3,CCC(=O)N1CCC(C(N)=O)(N2CCCCC2)CC1,-1.08%
4,O=C1/C(=C\c2ccc([N+](=O)[O-])cc2)CS(=O)(=O)C/C1=C/c1ccc([N+](=O)[O-])cc1,77.6% (active)
5,c1ccc2cc3c(NCCN4CCOCC4)ccnc3cc2c1,6.78%
6,Cc1ccc(CSCCNC(=O)CN(c2ccc(F)cc2)S(C)(=O)=O)cc1,-11.7%
7,CCOc1ccc(S(=O)(=O)N2CCCC(C(=O)N3CCC(C(N)=O)CC3)C2)cc1Cl (configuration not stated),-4.54%
8,O=C(Nc1ccc(F)cc1)c1cc2c(s1)CCCC2,75.7% (active)
9,c1ccc(-c2cn3c(n2)CCc2ccc4cccnc4c2-3)cc1,107% (active)
10,Cc1ccc(-c2nc3ccc(Cl)cn3c2Cc2ccccc2)cc1,87.1% (active)
11,CC(C)(C)c1cc2cccnc2n1Cc1ccccc1,2.96%
12,C=CCc1ccccc1OCC(=O)N/N=C/c1ccccc1OCC,105% (active)
13,CC(C)(C)c1cc(=O)n2c(nc3ccccc32)[nH]1,12.8%
14,Cc1ccc(C=O)c([B-](F)(F)F)c1,-13.1%
15,C=CCOc1ccc(C(=O)Nc2ccccc2C(=O)N2CCCC2)cc1,15.3%
16,S=C(c1ccc(-c2ccccc2)o1)N1CCCCC1,52.2%
17,CC(C)NC(=O)/C(C#N)=C\c1ccc(N(C)C)c(Br)c1,-1.04%
18,O=C(CSc1ccc(C(F)(F)F)cc1[N+](=O)[O-])NCCOc1ccccc1,4.59%
19,CCOC(=O)C1(CCOc2ccccc2)CCN(C(=O)c2cncs2)CC1,-8.03%
20,O=C(O)/C=C\C(=O)Nc1ccc(OCc2ccccc2)cc1,-24.5%
21,CNC(=O)c1sc(Nc2ccc(OCc3ccccc3)cc2)nc1C,19.4%
22,CN(C)c1nccc(NCc2ccccc2)c1C#N,-1.06%
23,CC1CCC(NS(=O)(=O)c2ccc3c(c2)n(C)c(=O)c(=O)n3C)CC1 (configuration not stated),-1.38%

row,Compound,inhibition
1,CCOC(=O)c1cnn2c(SC)ncnc12,5.86%
2,O=C(/C=C/c1ccco1)Nc1ccc(Oc2ccccc2)cc1,62.8% (active)
3,COc1cc(C(=O)CCc2ccc3c(c2)OCO3)cc(OC)c1OC,31.9%
4,O=S(=O)(Nc1cccc(Oc2ccc(Cl)cc2)n1)c1ccc(F)cc1,-6%
5,CCCCN1CC(C)(C)[C@H](CC(=O)Nc2ccc(Br)cc2)C1=O,21.2%
6,CC(C)[C@H](NC(=O)N1CCn2c1nc1ccccc12)C(=O)NCc1ccc2c(c1)OCO2,20.7%
7,CN1c2ccc(C=O)c3c(C=O)ccc(c23)N(C)C1(C)C,69.6% (active)
8,COc1ccccc1C(=O)Nc1ccccc1C(=O)Nc1ccccc1,8.55%
9,NC1=CC(=O)C(=O)c2cccnc21,51.8%
10,S=c1[nH]nc(-c2cc(-c3ccccc3)n[nH]2)n1/N=C/c1c2ccccc2cc2ccccc12,59.1% (active)
11,CCN(c1ccc2c(c1)OCO2)S(=O)(=O)c1cc(Br)cc2c1N(C(=O)C1CC1)CC2,32.5%
12,Cc1ccc(/C=C/C(=O)Nc2ccc([N+](=O)[O-])c(NC(=O)/C=C/c3ccc(C)o3)c2)o1,82.9% (active)
13,Cc1ccc(-n2c(C)cc(C(=O)CSc3nnc4ccccn34)c2C)cc1,26.1%
14,Cn1c(-c2ccc(F)cc2)cc2onc(-c3ccccc3Cl)c2c1=O,4.14%
15,COc1ccc(OC)c(NC(=O)c2cccc(S(=O)(=O)N3CCN(C(C)=O)CC3)c2)c1,-11.9%
16,Cc1cc(N=Nc2ccc3ccccc3c2)ccc1O,0.29%
17,CC1CCC2(CC1)NC(=O)N(CC(=O)c1ccc3c(c1)OCO3)C2=O (configuration not stated),6.6%
18,O=C(CNS(=O)(=O)c1ccc(Br)s1)N1CCN(C(=O)c2ccco2)CC1,-12.2%
19,COc1cccc(NC(=O)NCc2ccc(F)cc2)c1,75.8% (active)
20,COc1cc(C(=S)NCc2ccccc2)cc(Br)c1O,66.8% (active)
21,NC(=O)C1=C[C@@H](c2ccc3c(c2)OCO3)C[C@@H](OCCCCO)O1,17.6%
22,O=C(CN1CCN(c2ccc(O)cc2)CC1)Nc1cc(S(=O)(=O)N2CCOCC2)ccc1Cl,73.8% (active)
23,Cc1ccc(S(=O)(=O)N2CCCCC2)cc1NC(=O)[C@@H]1CCCN1C(=O)c1cccs1,-10%

row,Compound,inhibition
1,CCn1nc(NC(=O)c2ccco2)c2cc3ccc(C)cc3nc21,6.85%
2,COc1ccccc1CN1CC(C(=O)NCCc2cn[nH]c2)CCC1=O (configuration not stated),-1.62%
3,Oc1[nH]c2ccccc2c1N=Nc1c(F)c(F)c(F)c(F)c1F,0.03%
4,COc1ccc(Nc2ncnc3sc(C)cc23)cc1,4.18%
5,CC1(OC(=O)C2CCCC2)C(=O)C=C2C=C(c3ccc(C#N)cc3)OC=C2C1=O (configuration not stated),23%
6,CC1(C)CC(=O)c2cc(OCC(=O)NCC3CCCO3)ccc2O1 (configuration not stated),7.52%
7,O=C1CSC(=S)N1/N=C/c1ccc(O)c([N+](=O)[O-])c1,18.4%
8,CC(=O)c1ccc(NC(=O)C2CCCN2S(=O)(=O)c2cccs2)cc1 (configuration not stated),14.3%
9,O=c1c2ccccc2nnn1CSc1nc2sc3c(c2c(=O)n1CC1CCCO1)CCC3 (configuration not stated),13.2%
10,CCC1=NN(C(=O)Cc2ccc([N+](=O)[O-])cc2)C(O)(c2ccc(Br)cc2)C1 (configuration not stated),-3.74%
11,CSc1n[nH]c(=S)n1N,65.2% (active)
12,CCCCN(C(=O)c1ccc(S(=O)(=O)N2CCOCC2)cc1)C1CCS(=O)(=O)C1 (configuration not stated),-2.48%
13,COc1cc(S(=O)(=O)N2CCOCC2)ccc1NC(=O)COc1ccc(N(C)S(=O)(=O)c2ccc(C)cc2)cc1,3.13%
14,Cc1ccc(NC(=O)C2CCC(C(C)(C)C)CC2)cc1S(=O)(=O)N1CCOCC1 (configuration not stated),30.1%
15,O=C(Nc1ccccc1C(=O)N1CCOCC1)C1CCC(=O)N1C1CCCC1 (configuration not stated),-1.14%
16,O=C(OCc1ccccc1)N1CCC2CC1c1ccc(-c3ccc4c(c3)OCO4)cc12 (configuration not stated),2.75%
17,CCOC(=O)C(NC(=O)CC(C)C)(Nc1sc2c(c1C(N)=O)CCCC2)C(F)(F)F (configuration not stated),-8.45%
18,O=C1C=CC(=O)N1c1ccc(N2CCCCC2)cc1,59.2% (active)
19,COc1cc(OC)c(C(=O)Nc2ccccc2-c2ccccc2)cc1OC,6.28%
20,CCN(CC)S(=O)(=O)c1cccc(-c2n[nH]c(=S)n2/N=C/c2ccc(C(=O)OC)cc2)c1,13.1%
21,O=C(CCN1C(=O)c2ccncc2C1=O)Nc1cc(F)ccc1F,-12.6%
22,O=c1c2c(nc3cc(-c4cccc(Cl)c4)[nH]n13)CCCC2,75% (active)
23,Nc1ccccc1SC(C[N+](=O)[O-])c1ccccc1 (configuration not stated),79.5% (active)

row,Compound,inhibition
1,COc1ccc(NC(=O)c2sc(N3CCOCC3)nc2-c2ccccc2)c(OC)c1,7.35%
2,CC(C)(C)NC(=O)NC(=O)COC(=O)C1c2ccccc2Oc2ccccc21,-18.1%
3,Cc1ccnc(-n2sc3ccccc3c2=O)n1,97% (active)
4,CCN1CCN(c2ccc([N+](=O)[O-])cc2C(=O)c2ccc(Cl)cc2)CC1,11.2%
5,Cn1c(-c2sc3cc(C(F)(F)F)cnc3c2-c2ccccc2)n[nH]c1=S,27.8%
6,CCC(C)C(=O)Nc1cc([N+](=O)[O-])ccc1Cl (configuration not stated),-12.1%
7,CCOC(=O)C(=Cc1ccccc1OC)C(=O)OCC,-10.6%
8,Cc1ccc(OCCOCCOc2ccc(Br)cc2/C=N\NC(=O)c2ccncc2)cc1,40.5%
9,S=c1[nH]nc(-c2cc(-c3ccsc3)n[nH]2)n1-c1ccccc1,63% (active)
10,COc1ccc(NC(=O)CN2C(=O)COc3ccc(S(=O)(=O)N4CCOCC4)cc32)c(OC)c1,-0.58%
11,CCC1(CC)NC(=O)N(CC(=O)OCC(=O)Nc2ccc(C(F)(F)F)cc2)C1=O,3.64%
12,CCCCN1Cc2c(nc3cc(-c4ccccc4)[nH]n3c2=O)C1=O,-27.7%
13,Cn1c(-c2ccco2)nc2cc3ccccc3cc21,60.5% (active)
14,Cc1cc(C(C)(C)C)cc(C)c1N,12.1%
15,CC(C)Cc1nnc(N)s1,-0.68%
16,O=C1Nc2cc(C(=O)N3CCC(N4CCCCC4)CC3)ccc2S/C1=C\c1ccccc1,-9.66%
17,CCN(C(=O)COC(=O)CCC(=O)c1cccs1)C1CCCCC1,-5.84%
18,O=[N+]([O-])c1ccc(COc2ccccc2CN2CCOCC2)cc1,36.1%
19,CC1=CC(C)(C)Nc2ccc(OC(=O)CN3C(=O)C4CCCCC4C3=O)cc21 (configuration not stated),70.6% (active)
20,CCCCNC(=O)c1ccccc1NC(=O)C1=C(C)OCCS1,-13.5%
21,O=C(Cc1ccsc1)N1CCN(S(=O)(=O)c2cc(C(F)(F)F)cc(C(F)(F)F)c2)CC1,9.01%
22,Cc1ccc(OS(=O)(=O)c2ccc(-c3csc(C)n3)s2)c(C)c1,17.7%
23,CN(C)S(=O)(=O)c1ccc(Cl)c(NC(=O)COC(=O)CC(NC(N)=O)c2ccc(Cl)cc2)c1 (configuration not stated),-3.62%
